Source: PubChem
Tb PGK inh – inhibitors of T. brucei phosphoglycerate kinase | PGK/GAPDH coupled, Kinase-Glo luminescence, 60 min | 0.043% of 380,000 active | P07378 | Potency, µM (series often up to 57.5 µM), without a hit: at the highest dose activity change, negative = inhibition, actives largely listed as inhibitors; note: potency is the fitted concentration of half-maximal effect; nearly all actives have a fitted effect of over 60% in size
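Recombinant glycosomal PGK reaction used 1,3-bisphosphoglycerate generated in-well by GAPDH (100nM final) in 100mM TEA pH 7.6, 5mM MgCl2, 0.01% Tween-20. After 60 minutes at room temperature, ATP was read by Kinase-Glo Plus luminescence end-point.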
WRN helicase inh – inhibitors of human WRN helicase | WRN helicase unwinding, fluorescent forked duplex, kinetic | Q14191 | Potency, µM (series often up to 114 µM), for the others: top-dose activity change, negative = inhibition, hits mostly inhibitors | AID 651768 | 0.46% of 360,000 active; note: potency is the fitted concentration of half-maximal effect; nearly all actives have a fitted effect of over 55% in size
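Screening of the MLSMR collection measured strand separation of a quenched forked DNA duplex (100 nM) by 20 nM WRN with 2 mM ATP, all final. Compounds were preincubated with enzyme 15 min at room temperature.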
FEN1 inhibitor – human FEN1 inhibition; Potency, µM (series often up to 114 µM), for inactives: at the highest dose activity change, negative = inhibition, usual class: inhibitors; 0.35% of 390,000 active; Recombinant FEN1 flap cleavage, fluorescence, 15 min; P39748; note: potency is the fitted concentration of half-maximal effect; nearly all actives have a fitted effect of over 65% in size
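FEN1 at 10 nM preincubated with compounds 15 min at room temperature, then flap DNA substrate added at 50 nM final. Signal read at 0 and 15 min; concentration-response fitted with four-parameter Hill equation.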
PI5P4Ka inh – inhibitors of human PI5P4K alpha; P48426; PI5P4Kalpha enzyme, ADP-Glo luminescence, 60 min; active compounds read low; max response, %; 1.2% of 330,000 active; AID 652105; active = max response of -50% or lower; inconclusive = between -30% and -50%; inactive = -30% or higher; note: value at the top dose of about 77 µM
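ADP-Glo luminescence end-point after a 60 min room-temperature kinase reaction. PI5P4Kalpha and substrate in HEPES pH 7.4 buffer with EGTA, 0.1% CHAPS and 5% DMSO; ATP at 5 microM final.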
TDP1 inh – blocks human tyrosyl-DNA phosphodiesterase 1 | Potency, µM (doses to about 130 µM), for the others: at the highest dose activity change, negative = inhibition, actives largely listed as inhibitors | AID 485290 | 0.28% of 350,000 active | recombinant TDP1, AlphaScreen DNA substrate cleavage | Q9NUW8; note: potency is the fitted concentration of half-maximal effect; nearly all actives have a fitted effect of over 40% in size
Target sequence (Q9NUW8 whole entry, looked up): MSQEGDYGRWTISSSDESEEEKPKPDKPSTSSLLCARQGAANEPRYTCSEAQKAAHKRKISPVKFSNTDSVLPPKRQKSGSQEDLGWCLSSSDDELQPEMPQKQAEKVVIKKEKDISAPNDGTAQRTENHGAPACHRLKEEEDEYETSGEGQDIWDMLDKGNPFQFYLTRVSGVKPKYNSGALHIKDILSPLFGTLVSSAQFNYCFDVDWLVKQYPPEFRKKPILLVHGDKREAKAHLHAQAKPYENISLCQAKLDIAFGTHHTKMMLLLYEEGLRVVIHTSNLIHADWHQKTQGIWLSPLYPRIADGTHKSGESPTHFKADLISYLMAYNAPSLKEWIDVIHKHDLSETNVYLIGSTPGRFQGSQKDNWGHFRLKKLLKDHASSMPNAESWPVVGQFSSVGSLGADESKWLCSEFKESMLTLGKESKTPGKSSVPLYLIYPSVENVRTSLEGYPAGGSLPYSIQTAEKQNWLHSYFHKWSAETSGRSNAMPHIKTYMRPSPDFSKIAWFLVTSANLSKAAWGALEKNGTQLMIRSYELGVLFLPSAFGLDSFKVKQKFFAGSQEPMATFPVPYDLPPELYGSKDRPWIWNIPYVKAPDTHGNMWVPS
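AlphaScreen read-out: signal falls as enzyme removes the 3' tyrosine-FITC from a 5'-biotinylated DNA oligo (15 nM, 5 min, RT). Enzyme was E. coli-made recombinant Tdp1 at 1 nM, exposed to compound for 15 min beforehand; beads 10 ug/ml, 10 min.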
Tb PFK inh – T. brucei PFK enzyme inhibition; O15648; T. brucei PFK, ADP-Glo luminescence; Potency, µM (doses to about 57.5 µM), inactives show top-dose activity, negative = inhibition, hits mostly inhibitors; 0.17% of 330,000 active; AID 485367;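 note: potency is the fitted concentration of half-maximal effect; 0% = uninhibited 1x PFK enzyme wells and -100% = no-enzyme wells; nearly all actives have a fitted effect of over 60% in size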
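PFK 1.25 nM, F6P 0.5 mM, ATP 0.1 mM, 0.1 M TEA pH 8.0, 5 mM MgCl2, 0.01% Tween20, 0.1% BSA; 45 min RT. ADP-Glo readout. qHTS titration up to 57 uM; curves fitted, compounds curve-classed.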
ADP-Glo counter – counter-screen for PI5P4K inhibitors: ADP-Glo detection interference, no enzyme. shares compounds with PI5P4Ka inh. Potency, µM (titrated, usually from 76.9 µM), inactives show at the top dose activity change, negative = inhibition, hits mostly inhibitors. 1,100 tested, under 10 active. ADP-Glo detection counter-screen, luciferase luminescence, no enzyme
* = called active by the depositor; i = inactive; ? = inconclusive; . = not tested or not shown; [ ] = dose if it differs, or a comment. This is a sample that favours compounds with a hit; in the whole collection about 1.5% have one here. Unless noted, calls come from the whole dose curve; as a rule, active = well fitted curve in the direction sought with a large enough effect; inconclusive = small, poorly fitted or top-dose-only effect, or another doubt; inactive = no such curve, though single readings can be large; an effect the other way counts as inactive or inconclusive. Unless noted, % is set by controls: 0 for no effect and ±100 for the full control effect.

SMILES	Tb PGK inh	WRN helicase inh	FEN1 inhibitor	PI5P4Ka inh	TDP1 inh	Tb PFK inh	ADP-Glo counter
Cc1oc(C)c2c(=O)cc(-c3ccc4c(c3)OCO4)cc(OC(=O)c3ccccc3Cl)c12	-7%	.	?	.	5%	.	.
Cn1c2cc(S(C)=O)sc2c2cnn(Cc3ccccc3F)c(=O)c21 (centres undefined)	.	.	.	.	1%	.	.
Cc1cc2c(cc1C)N[C@]1(C[C@H]3CCCC(=O)N4CC[C@@H](C1)[C@@H]34)C(=NC1CCCCC1)N2	.	.	-4%	.	.	.	.
COc1ccc(C2NC(=O)C(C#N)=C(S)N2c2ccc(C)cc2)cc1OC (centres undefined)	-1%	0%	-11%	-6	0%	?	.
O=C(NCc1ccccc1)C(c1ccccc1F)n1c(=O)c(-c2ccco2)nc2ccccc21 (centres undefined)	.	-6%	.	-64*	.	.	-5%
Nc1sc2c(c1C(=O)c1ccccc1)CCCC2	3%	-9%	-9%	-51*	11%	-3%	-6%
CCS(=O)(=O)Nc1cccc(-c2nc3cccnc3s2)c1	i	-1%	-2%	-2	.	-1%	.
O=C(NC1CC1)C1=C[C@@H](c2c[nH]c3ccccc23)C[C@@H](OCc2ccc(CO)cc2)O1	-1%	-2%	-1%	-51*	6%	0%	-7%
O=C(CC1C(=O)NCCN1CC1CCCCC1)NCc1cc(F)ccc1F (centres undefined)	5%	-34%	0%	-63*	3%	-1%	6%
NC(=S)c1cc2ccc(O)cc2oc1=O	-9%	?	-14%	-72*	-4%	0%	-7%
COc1ccc2sc3cccc(NCCN(C)C)c3c(=O)c2c1	.	-27%[57.1 µM]	.	-2	.	.	.
COc1ccccc1OCC(=O)Nc1ccc2c(c1)OCO2	8%	?	-18%	-50*	-9%	-10%	0%
CC(C)CSC1=NSC2=NC(=O)/C(=C\c3coc4ccccc4c3=O)C(=N)N12	-12%	?	?	?	9%	-10%	.
O=C(O)CCCC(=O)Nc1ccc(Cl)c(Cl)c1	i	-2%	-1%	-1	4%	1%	.
S=c1[nH]nc(-c2ccc(Cl)cc2)n1-c1ccc(Cl)cc1	-3%	-11%	-1%	0	5%	2%	.
COC(=O)c1ccccc1S(=O)(=O)N1CCc2nc(-c3ccc(OC)cc3C)c3c(c2C1)CO[C@@H](c1ccccc1)C3	.	.	.	.	3%[12.3 µM]	.	.
Cc1nc(-c2coc3c(O)c(O)ccc3c2=O)cs1	.	.	.	.	2%	.	.
COc1ccc(C(C(=O)NC2CCCC2)N(C(=O)c2snc(C(N)=O)c2N)c2cccc(O)c2)cc1 (centres undefined)	-15%	-10%[11.6 µM]	?	-55*	0%[0.0935 µM]	-9%	-4%
Cc1cnc(C(=O)OCc2nc3ccsc3c(=O)[nH]2)cn1	-19%	50µM*	?	-65*	14µM*	0%	-11%
CN1CCN(CCCNC(=O)c2cc3c(-c4ccc(Cl)cc4)nn(C)c3s2)CC1	10%	25%	?	1	1%	0%	.
Cc1ccc(NS(=O)(=O)c2cc3c(cc2-c2ccccc2)NC(=O)CO3)cc1C	.	.	.	.	0%	.	.
CCOc1ccc(OCc2ccc(C(=O)N3CCOCC3)cc2)cc1	-2%	1%	-4%	-54*	-5%	1%	-5%
Nc1cc(S(=O)(=O)O)cc2ccc(S(=O)(=O)O)cc12	-7%	-15%	-10%	-3	.	.	.
